# Screening data as filed in PubChem.
# HIF-2a inh = blocks HIF-2a reporter activity | 360,000 compounds, 0.72% hits | 786-0 RCC cells HIF-2a reporter, luciferase luminescence, overnight | inhibition, % at 18.8 µM;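 active = inhibition of the luminescence signal of 40% or more relative to plate controls, in a single-dose primary screen at 18.75 µM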
# EWS-Fli inh = inhibitors of EWS/Fli oncoprotein transcriptional activity; 350,000 compounds, 0.67% hits; inhibition, % at 12.6 µM; A673 NR0B1-luciferase reporter, viability-normalised;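 active = mean inhibition of at least 50% after viability correction, with every replicate also passing that limit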;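 note: firefly luciferase signal divided by Alamar Blue viability fluorescence both relative to DMSO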
# PAX8 inh HTS = inhibitors of PAX8 transcriptional activity in RMG-I cells; RMG-I TPO-luciferase reporter, SteadyGlo, 24 h; inhibition, % at 12.6 µM; 360,000 compounds, 1.2% hits; AID 652154;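 active = mean replicate inhibition at least 60% with every replicate also reaching 60%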;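 note: luciferase light reporting Pax8 driven TPO promoter activity; plate controls were median of neutral control wells for no effect and mitoxantrone controls for full effect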
# KKLEB cytotox = counter-screen for CF NF-kB inhibitors: cytotoxicity; KKLEB CF airway cells viability, ATPlite luminescence, overnight; active compounds read low; cells stimulated with P. aeruginosa culture filtrate; activity change (cytotoxicity), % at 5 µM; 360,000 compounds, 0.36% hits; AID 602141;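 active = corrected activity change at or below -50% at 5 µM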
# CF NFkB block = inhibitors of cystic fibrosis induced NF-kB; inhibition, % at 5 µM; AID 588850; KKLEB NF-kB-GFP reporter, PAF-induced, GFP fluorescence overnight; 360,000 compounds, 0.86% hits;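 active = at least 50% inhibition at 5 µM, scaled per plate between neutral and stimulator controls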;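 note: PAF is a Pseudomonas aeruginosa culture filtrate used as stimulus; plate controls were PAF-stimulated DMSO wells for no effect and unstimulated DMSO wells for full effect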
# Mdm2-MdmX confirm = Mdm2/MdmX (human) interaction inhibition, confirmed. shares compounds with HIF-2a inh. SaOS-2 split-luciferase Mdm2/MdmX complementation, luminescence. inhibition, % at 8 µM. 740 compounds, 99% hits. AID 504601;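 active = mean inhibition of the luminescence signal across two replicates at or above 26 percent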
# HIF-2a inh conf = HIF-2a inhibition, single concentration confirmation; shares compounds with HIF-2a inh; 786-0 RCC cells, HIF-2a luciferase reporter luminescence, overnight; inhibition, % at 18.8 µM; 1,800 compounds, 56% hits; AID 651580;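 active = mean inhibition across four replicates of at least 40 percent at the single tested concentration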
# HIF-1a cs = inhibits HIF-1a reporter, a counter-screen for HIF-2a inhibitors | inhibition, % at 18.8 µM | MiaPaCa-2 HIF-1a luciferase reporter, desferoxamine, overnight | 1,800 compounds, 72% hits | AID 651589 | shares compounds with HIF-2a inh;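 active = mean inhibition of the reporter signal across four replicates at the single tested dose of 50% or more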
# An asterisk follows results filed as active; ? = inconclusive; / = not tested or not shown. Only some compounds are listed: those with a hit (about 2.1% of all), similar ones and a draw of the others.
SMILES,HIF-2a inh,EWS-Fli inh,PAX8 inh HTS,KKLEB cytotox,CF NFkB block,Mdm2-MdmX confirm,HIF-2a inh conf,HIF-1a cs
CCC(C(=O)NCc1ccccc1)n1c(CSCCOc2ccccc2)nc2ccccc21 (stereo not given),64*,?,2,/,/,/,74*,77*
CC(=O)Nc1ccc(Nc2nc(C)c([N+](=O)[O-])c(N(C)c3ccccc3)n2)cc1,81*,23,-3,-6,1,/,92*,93*
Cn1cc([N+](=O)[O-])c(C(=O)Nc2cc(Oc3ccccc3)cc([N+](=O)[O-])c2)n1,95*,54*,/,-29,78*,/,63*,108*
COCCn1c(C)cc(C(=O)COC(=O)c2ccccc2Br)c1C,48*,-13,60,-36,14,/,42*,76*
CCN(CC)C(=O)CNC(=O)c1nn(-c2ccc(OC)c(Cl)c2)c(=O)c2ccccc12,19,5,-7,-17,35,/,/,/
Cc1cc(C)cc(NS(=O)(=O)c2ccc3c(c2)c(=O)n(C)c(=O)n3C)c1,50*,50,/,5,33,/,41*,101*
O=C(C[C@@H]1C[C@@H]2c3cc(NC(=O)c4ccc5c(c4)OCO5)ccc3O[C@@H]2[C@@H](CO)O1)NCc1ccc(Oc2ccccc2)cc1,/,?,11,/,/,/,/,/
COc1ccc(S(=O)(=O)N2C[C@H](O)COC[C@H]3O[C@H](CC(=O)N(C)C)CC[C@@H]32)cc1,/,-7,15,/,/,/,/,/
c1cc(N2CCOCC2)ccc1-c1ccc2nncn2c1,38*,4,-1,-2,-6,/,17,-14
CO[C@@H]1CN(C)C(=O)c2ccc(NC(=O)c3ccccc3F)cc2OC[C@@H](C)NC[C@@H]1C,/,-2,-4,/,/,/,/,/
O=C(Nc1ccccc1)c1ccccc1NS(=O)(=O)c1ccc(Cl)s1,10,/,/,-36,45,/,/,/
CN1C(=O)c2cc(NC(=O)C3CCC3)ccc2OC[C@H]2O[C@@H](CC(=O)NCCc3ccncc3)CC[C@@H]21,/,-10,-18,/,/,/,/,/
CC(=NNC(=S)N1CCCCC1)c1ccccn1,-88,6,21,-4,-18,/,/,/
COc1ccccc1-c1cnc2c(c1)C(=O)N([C@@H](C)CO)C[C@@H](C)[C@@H](CN(C)Cc1cccnc1)O2,/,2,/,/,/,/,/,/
COC(=O)c1cc(=O)n(CCc2ccc(OC)c(OC)c2)c(=Nc2ccc(F)c(Cl)c2)s1,75*,13,17,-8,27,/,23,96*
COc1ccc(S(=O)(=O)N[C@H]2CC[C@H](CC(=O)O)O[C@@H]2CO)cc1,/,-2,3,/,/,/,/,/
C[C@H]1CN([C@@H](C)CO)C(=O)Cc2cc(NC(=O)Nc3ccccc3)ccc2O[C@H]1CN(C)Cc1ccc(Cl)c(Cl)c1,/,1,50,/,/,/,/,/
Cn1c2c(c(=O)n(C)c1=O)C(C(F)(F)F)(C(F)(F)F)N=C(c1ccc(Cl)cc1)N2,12,/,/,-50,67*,97*,/,/
S=C(Nc1ccccc1)Nc1nc2ccccc2n1CCOc1ccccc1,90*,/,-4,5,-4,/,-64,97*
C[C@H](CO)N1C[C@H](C)[C@H](CN(C)S(=O)(=O)c2ccc(F)cc2)Oc2c(NC(=O)c3cnccn3)cccc2C1=O,/,1,/,/,/,/,/,/
CCOC(=O)Cc1csc(N/N=C/c2ccccc2)n1,41*,19,-33,7,-18,/,38,6
Fc1ccc(Sc2nc(-c3ccccc3)nnc2C(F)(F)F)cc1,85*,/,/,-6,9,/,26,89*
COCC#Cc1ccc([C@@H]2[C@@H](CO)N3C(=O)CN(C(=O)c4cccnc4)C[C@H]23)cc1,/,-1,/,/,/,/,/,/
O=C(CC1CC1)N1CC[C@H]2[C@H](CO)Nc3ccc(-c4ccc(F)cc4)cc3[C@H]21,/,-14,17,/,/,/,/,/
COc1cc(/C=C/C(=O)c2ccc3c(c2)OCCO3)cc(OC)c1OC,56*,0,-2,-12,33,/,48*,101*
SMILES,HIF-2a inh,EWS-Fli inh,PAX8 inh HTS,KKLEB cytotox,CF NFkB block,Mdm2-MdmX confirm,HIF-2a inh conf,HIF-1a cs
COc1cc(NC(=O)c2ccno2)cc(C(=O)Nc2cccc(C(F)(F)F)c2)c1,-20,15,28,12,-4,/,/,/
CNC(=O)NC(=O)C(C)OC(=O)CCCSc1nc2ccccc2s1 (stereo not given),71*,4,-8,-5,-1,/,84*,63*
CCOc1ccc(C(=O)CSCCC(=O)O)cc1,78*,45,-2,0,9,/,82*,61*
O=C(COC(=O)c1ccc(O)cc1O)Nc1ccc2ccccc2c1,-75,-65,-66,0,8,/,/,/
CC(C)c1ccc(/C=C/C(=O)NC(=S)NN2CCOCC2)cc1,41*,3,-8,15,-24,/,-15,-14
O=[N+]([O-])c1ccc(Oc2cccc3cccnc23)c([N+](=O)[O-])c1,41*,/,-1,0,-20,/,14,-8
O=C(O)c1ccccc1Nc1cc(Cl)c2nonc2c1[N+](=O)[O-],18,-8,7,1,-12,/,/,/
CC(=O)Nc1ccc(Nc2nc(C)c([N+](=O)[O-])c(Nc3ccccc3)n2)cc1,28,/,26,-8,10,/,/,/
CCNC(=O)C[C@@H]1CC[C@H]2[C@@H](COc3ccc(NC(=O)c4cscn4)cc3C(=O)N2C)O1,/,-3,-6,/,/,/,/,/
O=C(CCN1CCCCC1)NCC[C@@H]1CC[C@H](NC(=O)Cc2cccnc2)[C@@H](CO)O1,/,-7,-4,/,/,/,/,/
O=C(Nc1ccc(S(=O)(=O)N2CCCC2)cc1)c1ccc([N+](=O)[O-])o1,77*,/,/,-15,83*,/,50*,94*
CCCCCCCCCn1c2c(c(=N)c3c1CCC3)CCC2,21,/,/,-62*,55*,101*,/,/
Clc1cccc(-c2nc(-c3ccccn3)no2)c1,53*,/,35,-25,-30,/,72*,65*
COc1ccc([N+](=O)[O-])c(S(=O)(=O)c2ccccc2)n1,82*,25,103*,-55*,85*,103*,88*,84*
C[C@@H]1CN([C@@H](C)CO)C(=O)c2cc(NS(=O)(=O)c3ccccc3)ccc2O[C@@H](C)CCCCO[C@@H]1CN(C)C(=O)Nc1ccc(F)cc1,/,-2,-19,/,/,/,/,/
CC(=O)c1ccc(Nc2cc(C)nc3c(C)cc(C)cc23)cc1,59*,16,20,-15,-10,/,18,85*
O=C(NC(=S)Nc1ccccc1N1CCCC1)c1ccco1,76*,17,22,-6,9,/,-8,7
